Screening results: PubChem, several laboratories
Hits are enriched below; roughly 1.7% of the tested compounds scored in any of these assays.
ATG4B inh: ATG4B protease inhibitors, primary screen, biochemical, fluorescence, uHTS; Cysteine protease ATG4B (Homo sapiens), Q9Y4P1; ATG4B cleavage of LC3-PLA2, NBD-HPC fluorescence, 1 h; inhibition, % at 8.33 µM; 340,000 tested, 0.51% active; in the data active = inhibition above about 40%
Neddylation inh: inhibitors of cullin neddylation, primary screen, biochemical, TR-FRET, uHTS, NAE and Ubc12; NEDD8-conjugating enzyme Ubc12 (Homo sapiens) + NEDD8-activating enzyme E1 regulatory …; inhibition, % at 25 µM; 360,000 tested, 0.58% active; in the data active = inhibition above about 36%
Rin1 Abl inh: inhibitors of Rin1-Abl protein binding, primary screen, biochemical, TR-FRET. Tyrosine-protein kinase ABL1 (Homo sapiens) + Ras and Rab interactor 1 (Homo sapiens), …. AID 588664, 2011. 360,000 tested, 0.4% active. inhibition, % at 7.35 µM; in the data active = inhibition above about 5%, passing the limit was not always enough
SUMO1 PPI mod: modulators of SUMO1 protein-protein interactions, primary screen, biochemical, uHTS; 360,000 tested, 0.33% active; Small ubiquitin-related modifier 1 (Homo sapiens), P63165; inhibition, % at 20 µM; SUMO1 binding to a labelled peptide, TR-FRET, 1 h; in the data active = inhibition above about 37%
Target sequence (P63165 whole entry, looked up): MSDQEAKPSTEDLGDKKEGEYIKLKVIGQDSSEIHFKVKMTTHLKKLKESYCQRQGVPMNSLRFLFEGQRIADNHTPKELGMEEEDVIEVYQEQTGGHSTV
ATG4B conf: ATG4B protease inhibitors, retest, confirmation, biochemical, fluorescence, single concentration; 320 tested, 92% active; ATG4B protease fluorescent substrate cleavage assay; inhibition, % at 8.33 µM; shares compounds with ATG4B inh; in the data active = inhibition above about 39%
PLA2 ctr: PLA2 enzyme inhibition, counter-screen for ATG4B inhibitor project, biochemical, single concentration, uHTS hits; AID 588402, 2011; 1,600 tested, 66% active; shares compounds with ATG4B inh; inhibition, % at 8.33 µM; purified PLA2, NBD-C6-HPC fluorescence, 45 min; in the data active = inhibition above about 50%
Target sequence (P04054 whole entry, looked up): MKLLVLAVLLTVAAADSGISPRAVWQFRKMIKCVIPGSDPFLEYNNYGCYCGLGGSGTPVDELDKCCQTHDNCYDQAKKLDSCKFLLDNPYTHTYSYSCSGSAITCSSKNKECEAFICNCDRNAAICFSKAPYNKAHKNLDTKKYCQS
* marks the source's active call; other numbers are inactive results; nt = no result given.

SMILES	ATG4B inh	Neddylation inh	Rin1 Abl inh	SUMO1 PPI mod	PLA2 ctr	others
O=C(Nc1c(Cl)cc2c(c1Cl)Cc1cc([N+](=O)[O-])ccc1-2)C(Cl)Cl	0.3	-43.0	-2.8	-22.2	nt
CCn1c(C)c(C)c2cc(C(=O)N3CCc4ccccc4C3)ccc21	71.8*	21.6	5.2	-1.8	73.8*
NC(=O)c1ccc(Oc2ccc(Cl)cc2)c([N+](=O)[O-])c1	58.9*	-22.2	-0.4	-23.5	57.5*
CC(=O)N1c2c(cc(Br)cc2S(=O)(=O)N2CCN(c3ccccc3F)CC2)CC1C (centres undefined)	55.4*	-2.6	5.2	8.1	67.5*
O=C(NCc1ccc(Cl)cc1)Nc1ccc(F)cc1	8.0	1.1	-1.1	0.4	nt
S=C(NCc1ccccc1)NC1CCSc2ccccc21 (centres undefined)	63.9*	-2.5	-1.2	7.6	69.2*
Cc1ccccc1-c1nnc(SCc2ccccc2F)o1	54.2*	-0.9	-2.9	-1.2	63.7*
O=c1oc2cc(O)ccc2c2ccccc12	-9.2	-80.1	-113.0	2.1	nt
CC(C)COC(=O)c1ccc(N2C(=O)c3ccccc3C2=O)cc1	45.0*	-51.0	-1.8	-10.1	17.4	ATG4B conf=66.7*
Cc1ccc(CNc2ncnc3cc(Cl)ccc23)cc1	11.9	-1.6	-3.4	4.7	nt
O=C(CN1CCCCC1)Nc1ccccc1-c1ccccc1	46.0*	0.1	-0.9	3.0	59.2*
COc1cc(OC)nc(Nc2nc(C(N)Cc3ccc(F)cc3)cs2)n1 (centres undefined)	nt	-11.8	-1.5	-24.5	nt
CC(C)c1ccc(NC(=O)NCc2ccc(F)cc2)cc1	60.8*	12.2	2.5	-3.1	67.2*
Clc1cccc(Cl)c1CO/N=C/c1cccs1	-11.1	-17.9	-0.8	-16.2	nt
CCO/C(C)=N/Oc1cnc2ccccc2c1	nt	12.9	1.7	6.4	nt
CN(C)/C=N/NC(=O)c1ccccc1	-10.2	6.2	-1.0	0.1	nt
CC(C)(C)S(=O)N1Cc2cc(C(=O)NCC(F)(F)F)nc(-c3cccc(-c4cccc(F)c4)c3)c2[C@@H]1CCO (some centres undefined)	nt	-20.2	2.2	-0.9	nt
COC(=O)C1=C(C)N(Cc2cccnc2)C(=O)/C1=C\c1sccc1C	42.5*	-7.1	-4.1	-12.1	53.7*
O=C(Nc1ccc(N2CCCCCC2)cc1)c1ccccc1Cl	51.0*	-5.2	-2.0	0.8	49.8
Oc1ccc(C2C(c3ccccc3)=NN=C(c3ccc(Cl)cc3)N2O)c(O)c1 (centres undefined)	59.6*	-0.5	2.8	-5.0	75.5*
Cc1nnc(SCC(=O)Nc2cccc(S(=O)(=O)N3CCCC3)c2)n1C1CC1	nt	7.0	1.4	2.6	nt
CC(C)(C)c1ccc(-c2nc(NCc3cccnc3)c3ccccc3n2)cc1	68.5*	-36.1	-0.4	-1.2	81.5*
CCCCCCSc1ccc([C@@H]2[C@@H]3C(=O)N(CC)C(=O)[C@@H]3[C@]3(C(=O)OC)CCCCN23)cc1	-2.6	-6.0	2.7	-1.1	nt
CCOC(=O)c1ccc(NC(=S)NCc2ccc(F)cc2)cc1	44.1*	-7.3	0.5	5.4	55.8*
O=C(O)CC/C(=C/c1cccc(NC(=O)c2ccccc2Cl)c1)c1nc2ccccc2s1	19.6	32.8	-0.1	-5.4	nt
SMILES	ATG4B inh	Neddylation inh	Rin1 Abl inh	SUMO1 PPI mod	PLA2 ctr	others
O=C1N[C@@H](c2ccccc2)COC(=O)[C@H](Cc2ccc(F)cc2)CC/C=C/C[C@@H]1CC(=O)N(CCO)Cc1ccccc1	47.5*	-13.9	1.6	4.8	57.1*
O=C(CCn1cnc2ccccc21)N/N=C/c1ccc(O)cc1	-2.0	4.6	4.3	-0.1	nt
Cn1cccc1Cc1nnc(SCC(=O)N2CCOCC2)n1CCc1ccccc1	0.2	0.9	-1.0	2.6	nt
COc1ccc(-c2csc(NC(=O)c3ccccc3NS(=O)(=O)c3ccc(F)c(F)c3)n2)cc1	69.3*	15.5	0.5	25.3	80.5*
CC(=O)CSc1ccc(S(=O)(=O)N2CCN(C)CC2)cn1	4.2	-14.6	-1.8	-5.6	nt
O=C(CSc1nnc(CCc2ccccc2)n1-c1ccc(Cl)cc1)c1ccccc1	58.4*	2.3	-1.4	-4.1	60.8*
O=c1oc2ccccc2cc1-c1csc(NN=C2CCCCC2)n1	40.5*	26.9	-3.3	-10.8	65.9*
CCOC(=O)c1c(C)nc2sc3c(=O)[nH]cnc3c2c1-c1ccc(OC)cc1	-7.9	-24.5	-65.0	2.6	nt
Cc1cccc(C)c1OCc1cc(C(=O)N2CC3C[C@@H]4CC2C[C@H](C3)C4)no1	51.8*	5.7	-0.3	3.9	68.8*
O=C(N/N=C1\CC(c2ccccc2)Oc2ccccc21)c1ccc(O)cc1 (centres undefined)	43.1*	-14.1	-1.0	-4.4	54.9*
CC(=O)Nc1ccc(N=Cc2c(O)c(C(=O)Nc3ccccc3)cc3ccccc23)cc1	30.1	nt	nt	nt	nt
O=C(N/N=C/C=C/c1ccccc1[N+](=O)[O-])c1cc(-c2ccccc2)n[nH]1	47.0*	-28.0	-4.5	-9.5	25.1
CC(C)Oc1ccc(C(CC(=O)NCc2ccco2)c2ccccc2)cc1 (centres undefined)	43.9*	0.5	1.8	0.8	45.6	ATG4B conf=64.7*
Cc1ccccc1NC(=S)NCCSc1ccc(Cl)cc1	45.5*	0.9	-4.0	0.3	51.2*
O=C(C[C@H]1C(=O)N(Cc2ccccc2)C[C@@H]1c1ccc(Br)cc1)Nc1ccc(Br)cc1	nt	-38.1	-0.6	3.8	nt
Cc1c(C(=O)Nc2nccs2)sc2nc(-c3cccs3)cc(C(F)(F)F)c12	49.5*	nt	3.9	3.6	7.8
c1cc(N2CCCCC2)nc(N2CCCCC2)n1	-4.9	-3.0	-1.6	2.6	nt
O=C1C(N2CCOCC2)=Cc2cccc3cccc1c23	nt	-47.8	-5.6	-16.5	nt
CCCc1nc(SCC(=O)N2c3ccccc3CC2C)c2c(C)c(C)sc2n1 (centres undefined)	69.0*	-69.9	4.2	-1.3	80.7*
CC1(C)C2CCC1(C)C1(C2)NC(=O)c2ccccc2O1 (centres undefined)	45.0*	3.2	0.5	3.4	33.7	ATG4B conf=70.0*
